Source: PubChem BioAssay (NCI)
About 79,000 compounds went through this panel and 15% of them were active in at least one assay; those are over-represented in the sample as a whole. Values without a mark were called inactive. The source made the active and inactive calls. Rule as the data show it: active = growth inhibition above about 70%; inactive = the rest.

Assays:
[1] = NCI Yeast Anticancer Drug Screen. Data for the rad50 strain (AID 155);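 also: 0% = growth of vehicle-only cultures of the same strain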; details: S. cerevisiae rad50 strain growth inhibition, stronger effect = higher value
Procedure, shortened: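 Yeast carrying a defined DNA repair defect were exposed to test compounds, and growth was compared with vehicle-treated controls to give percent inhibition.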

[2] = NCI Yeast Anticancer Drug Screen. Data for the mec2-1 strain (AID 157); details: S. cerevisiae mec2-1 strain, stronger effect = higher value
Procedure, shortened: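 Mutant yeast (mec2-1) grown with compound; growth inhibition relative to vehicle control reported.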

[3] = NCI Yeast Anticancer Drug Screen. Data for the sgs1 mgt1 strain (AID 161);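 also: 0% = growth of cultures given vehicle only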; details: S. cerevisiae sgs1 mgt1 strain, stronger effect = higher value
Procedure, shortened: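 Growth of a repair-deficient yeast mutant was monitored after compound treatment and expressed as inhibition relative to vehicle-treated cultures.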

[4] = NCI Yeast Anticancer Drug Screen. Data for the cln2 rad14 strain (AID 165);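 also: 0% = growth equal to vehicle treated cultures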; details: S. cerevisiae cln2 rad14 strain, stronger effect = higher value
Procedure, shortened: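 Readout is yeast growth inhibition versus vehicle-treated controls, using a strain with cln2 and rad14 alterations exposed to compound.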

[5] = NCI Yeast Anticancer Drug Screen. Data for the bub3 strain (AID 167); details: S. cerevisiae bub3 mutant strain, stronger effect = higher value
Procedure, shortened: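 Compounds were applied to a genetically altered yeast strain carrying a cell-cycle control defect. Growth inhibition was scored against vehicle-treated controls.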

[6] = NCI Yeast Anticancer Drug Screen. Data for the mlh1 rad18 strain (AID 175); details: S. cerevisiae mlh1 rad18 strain growth inhibition, stronger effect = higher value
Procedure, shortened: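 Genetically defined yeast (DNA repair-deficient) exposed to compounds; growth inhibition determined relative to vehicle.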

[7] = at 5.0 µM (retest, dose inferred, filed as 0.5)
[8] = at 50.0 µM (retest, dose inferred, filed as 5.0)

SMILES	growth inhibition [1, 7]	growth inhibition [1, 8]	growth inhibition ([1]; at 50.0 µM)	growth inhibition [2, 7]	growth inhibition [2, 8]	growth inhibition ([2]; at 50.0 µM)	growth inhibition [3, 7]	growth inhibition [3, 8]	growth inhibition ([3]; at 50.0 µM)	growth inhibition [4, 7]	growth inhibition [4, 8]	growth inhibition ([4]; at 50.0 µM)	growth inhibition [5, 7]	growth inhibition [5, 8]	growth inhibition ([5]; at 50.0 µM)	growth inhibition [6, 7]	growth inhibition [6, 8]	growth inhibition ([6]; at 50.0 µM)
O=c1[nH]c2ccc([N+](=O)[O-])c(Cl)c2c2ccccc12	74% (active)	97% (active)	9.1%	21%	98% (active)	12.3%	38%	98% (active)	9%	9%	95% (active)	-46.8%	19%	97% (active)	1.05%	70% (active)	96% (active)	39.9%
Clc1ccc(CN2CCN(Cc3ccc(Cl)cc3)C2c2ccc(Cl)cc2)cc1	17%	66%	21.9%	4%	58%	34.5%	40%	92% (active)	53.5%	26%	55%	69.4%	33%	83% (active)	28.1%	28%	77% (active)	27.2%
O=C(O)c1ccc(C(=O)c2ccccc2C(=O)O)cc1	-3%	-4%	99.3% (active)	-5%	-2%	99.7% (active)	-1%	-1%	99.4% (active)	-2%	-7%	98.5% (active)	0%	-1%	99.7% (active)	1%	0%	99.3% (active)
CCN(CC)c1ccc2nc3ccc(N(CC)CC)cc3[n+](-c3ccccc3)c2c1	97% (active)	98% (active)	92.1% (active)	100% (active)	99% (active)	93.7% (active)	92% (active)	99% (active)	98.7% (active)	79% (active)	98% (active)	97.5% (active)	98% (active)	98% (active)	98.7% (active)	99% (active)	99% (active)	98.7% (active)
CCC1(C)OC(=O)C(c2ccccc2)O1 (centres undefined)	1%	-6%	9.2%	-2%	7%	-1.85%	5%	-5%	-19.5%	2%	1%	9.7%	2%	3%	-6.45%	-2%	-5%	17.1%
O=P1(NCC2CCCO2)OCC2(CO1)COP(=O)(NCC1CCCO1)OC2 (centres undefined)	99% (active)	95% (active)	47.3%	100% (active)	98% (active)	99.6% (active)	100% (active)	98% (active)	99% (active)	99% (active)	96% (active)	98.4% (active)	99% (active)	97% (active)	98.5% (active)	100% (active)	96% (active)	98.7% (active)
C[CH2][Sn]([CH2]C)([O]C(=O)c1cc(OC)c(OC)c(OC)c1)[O][Sn]([CH2]C)([CH2]C)[O]C(=O)c1cc(OC)c(OC)c(OC)c1	33%	79% (active)	1.2%	30%	91% (active)	12.7%	31%	85% (active)	23.6%	8%	61%	21.9%	36%	94% (active)	9.15%	27%	85% (active)	61%
CN1C=COC1N=C1CCCCC1 (centres undefined)	13%	10%	-24.2%	-1%	-5%	-7%	-2%	17%	-5.2%	11%	0%	16.6%	18%	10%	-13%	-13%	6%	-32.1%
COc1ccccc1NC(=O)CC(=O)N1N=C(c2ccccc2)C(N=Nc2ccc(Cl)cc2)C1=O (centres undefined)	20%	20%	-5.1%	21%	21%	0.6%	25%	25%	-2%	12%	12%	-41.2%	15%	15%	1%	6%	6%	-8.05%
CCCN1CCN(c2ccc([N+](=O)[O-])c3no[n+]([O-])c23)CC1	97% (active)	99% (active)	89% (active)	97% (active)	99% (active)	93.3% (active)	92% (active)	99% (active)	89.5% (active)	52%	99% (active)	80.3% (active)	58%	98% (active)	90.2% (active)	97% (active)	99% (active)	88.6% (active)
CC/C(Cl)=N\OC(=O)Nc1ccc(F)c(Cl)c1	-8%	98% (active)	58.5%	5%	96% (active)	84.4% (active)	36%	99% (active)	83.7% (active)	31%	75% (active)	51%	5%	92% (active)	78.2% (active)	-8%	94% (active)	69.3%
COc1ccc(C2C3=C(CC(C)(C)CC3=O)Oc3cc4c(cc32)OCO4)c(OC)c1 (centres undefined)	9%	48%	52.4%	16%	27%	65.5%	11%	-17%	64.2%	5%	20%	20.2%	2%	52%	45.8%	5%	14%	73% (active)
Cc1ccc(C2(O)CCN(Cc3ccccc3)CC2)cc1	30%	85% (active)	56.5%	39%	99% (active)	8.3%	47%	72% (active)	70% (active)	75% (active)	89% (active)	61.8%	64%	81% (active)	41%	37%	98% (active)	47%
C/C(O)=c1\cc(C#N)c(=C(C#N)C#N)nc1C	-4%	-3%	8.05%	-2%	1%	-0.15%	2%	5%	1.15%	-1%	-8%	-3%	3%	11%	10.6%	0%	3%	46.4%
[N-]=[N+]=CC(=O)CCC(NC(=O)OCc1ccccc1)C(=O)OCc1ccccc1 (centres undefined)	96% (active)	99% (active)	91.2% (active)	97% (active)	100% (active)	93.1% (active)	96% (active)	99% (active)	90.5% (active)	96% (active)	99% (active)	90.9% (active)	97% (active)	100% (active)	89% (active)	97% (active)	98% (active)	90.8% (active)
Cc1nc2[nH]cc(C)c2c(=O)[nH]1	6%	-11%	-24.8%	-4%	-14%	-2.25%	-1%	-7%	4.1%	-11%	-4%	35.1%	2%	-15%	4.6%	-10%	-14%	-8.2%
CCOC(=O)/C(=C\c1ccc(C)cc1)C(C)=O	19%	89% (active)	91.1% (active)	-19%	97% (active)	91.8% (active)	24%	95% (active)	93.1% (active)	5%	89% (active)	84.7% (active)	33%	98% (active)	91.2% (active)	22%	96% (active)	90.7% (active)
C/C=C/c1ccc(OCC(=O)O)c(OC)c1	-14%	-10%	99% (active)	-9%	-18%	98.2% (active)	8%	1%	98.2% (active)	-3%	-11%	98.2% (active)	-31%	-4%	98.8% (active)	-5%	-11%	98% (active)
